Assay results as given in PubChem BioAssay (Tox21).
The source made the active and inactive calls. Calls come from the whole dose curve; as a rule, active = well fitted curve in the direction sought with a large enough effect in the repeat runs; inconclusive = weak or mixed curves; inactive = flat fitted curve, though single readings scatter.

Test: qHTS assay to test for compound auto fluorescence at 460 nm (blue) in HEK293 cell free culture (AID 720681)
Settings: cell-free medium, autofluorescence 405/460 nm (blue); series mostly up to 91.3 µM; fluorescence, % of fluorescent control: at the top concentration
In short: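 Compounds were added to cell-free DMEM with 10% FBS and fluorescence read directly. The blue channel used 405 nm excitation and 460 nm emission, with triamterene as the reference fluorophore.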
% is set by controls: 0 for no effect and ±100 for the full control effect.

Question: For `O=CCCc1ccccc1`, which “fluorescence, % of fluorescent control” value is on record?
Answer: The value was -0.205% (inactive).

Question: For `CC1=C2[C@H](/C=C(\C)C(=O)O)CC[C@@H](C)[C@H]2CC1`, which “fluorescence, % of fluorescent control” value is on record?
Answer: Its value is -0.135% [at 95.7 µM] (inactive).

Question: With `Oc1ccccc1F` as the molecule, how does the “fluorescence, % of fluorescent control” value read?
Answer: Its value is -0.0028% (inactive).

Question: With `CCOc1ccc(NC(N)=O)cc1` as the molecule, how does the “fluorescence, % of fluorescent control” value read?
Answer: Its value is 0.112% (inactive).

Question: Which “fluorescence, % of fluorescent control” value does the source give for `COc1ccc2nc(NC(=O)Nc3ccccc3)sc2c1` here?
Answer: The value was -0.108% [at 46 µM] (inactive).

Question: With `CCC/C=C/CO` as the molecule, how does the “fluorescence, % of fluorescent control” value read?
Answer: Its value is -0.0107% (inactive).

Question: For `CN1C(=O)CC(c2ccccc2)C1=O` (stereo not given), which “fluorescence, % of fluorescent control” value is on record?
Answer: The value was -0.107% [at 46 µM] (inactive).

Question: For `Cc1ccc(C(C)C)cc1O`, which “fluorescence, % of fluorescent control” value is on record?
Answer: The value was 0.0331% (inactive).

Question: Which “fluorescence, % of fluorescent control” value does the source give for `Cc1c[nH]c(=S)[nH]c1=O` here?
Answer: Its value is -0.0609% (inactive).

Question: Which “fluorescence, % of fluorescent control” value does the source give for `CC1=NN(c2cc(Cl)c(S(=O)(=O)O)cc2Cl)C(=O)C1N=Nc1ccc(S(=O)(=O)O)cc1` (stereo not given) here?
Answer: The value was -0.0861% (inactive).

Question: Which “fluorescence, % of fluorescent control” value does the source give for `CCOc1ccc(OCC)c(Cl)c1` here?
Answer: Its value is -0.266% (inactive).

Question: Which “fluorescence, % of fluorescent control” value does the source give for `Cc1ccc([N+](=O)[O-])c(N)c1` here?
Answer: Its value is -0.0623% (inactive).

Question: For `CCCCN1C[C@H](O)[C@@H](O)[C@H](O)[C@H]1CO`, which “fluorescence, % of fluorescent control” value is on record?
Answer: Its value is -0.0082% [at 46 µM] (inactive).

Question: For `CN1CCN(C2=Nc3ccccc3Oc3ccc(Cl)cc32)CC1`, which fluorescence, % of fluorescent control is on record?
Answer: Its fluorescence, % of fluorescent control is 0.0139% [at 18.6 µM] (inactive).

Question: For `CC(C)O`, which outcome is on record?
Answer: The outcome was “inactive”.

Question: For `CN1[C@@H]2CC[C@H]1CC(OC(=O)c1c[nH]c3ccccc13)C2` (stereo not given in full), which “fluorescence, % of fluorescent control” value is on record?
Answer: The value was 0.002% [at 46 µM] (inactive).

Question: Which “fluorescence, % of fluorescent control” value does the source give for `CN1CCC[C@@H]1Cc1c[nH]c2ccc(CCS(=O)(=O)c3ccccc3)cc12` here?
Answer: Its value is -0.0091% [at 46 µM] (inactive).

Question: With `CC1CN(c2ccccc2)NC1=O` (stereo not given) as the molecule, how does the “fluorescence, % of fluorescent control” value read?
Answer: The value was 0.042% (inactive).

Question: For `CC(C)=CCCC(C)CCOC=O` (stereo not given), which “fluorescence, % of fluorescent control” value is on record?
Answer: The value was 0.0482% (inactive).

Question: With `CCOC(=O)CS` as the molecule, how does the “fluorescence, % of fluorescent control” value read?
Answer: The value was 0.146% [at 95.7 µM] (inactive).

Question: Which “fluorescence, % of fluorescent control” value does the source give for `Cc1cc2c(s1)Nc1ccccc1N=C2N1CCN(C)CC1` here?
Answer: The value was -0.007% [at 46 µM] (inactive).

Question: Which “fluorescence, % of fluorescent control” value does the source give for `O=C1CCCCC1C1CCCCC1` (stereo not given) here?
Answer: Its value is -0.117% (inactive).

Question: Which “fluorescence, % of fluorescent control” value does the source give for `CCC(=O)c1ccc2c(c1)N(CCCN(C)C)c1ccccc1S2` here?
Answer: Its value is 0.522% [at 46 µM] (inactive).

Question: For `CN(C)CCOc1ccccc1Cc1ccccc1`, which “fluorescence, % of fluorescent control” value is on record?
Answer: Its value is -0.0229% [at 46 µM] (inactive).

Question: With `CCOc1ccc(NS(=O)(=O)c2ccc(N)cc2)nn1` as the molecule, how does the “fluorescence, % of fluorescent control” value read?
Answer: Its value is -0.139% [at 46 µM] (inactive).

Question: For `Cn1cnc2c(F)c(Nc3ccc(Br)cc3Cl)c(C(=O)NOCCO)cc21`, which “fluorescence, % of fluorescent control” value is on record?
Answer: The value was -0.14% [at 46 µM] (inactive).

Question: With `CCCCCCCCCCCCCCCCOP(=O)([O-])OCC[N+](C)(C)C` as the molecule, how does the “fluorescence, % of fluorescent control” value read?
Answer: The value was -0.103% [at 46 µM] (inactive).

Question: For `CCN(CCCc1ccccc1)CCCc1ccccc1`, which fluorescence, % of fluorescent control is on record?
Answer: Its fluorescence, % of fluorescent control is -0.0197% [at 18.6 µM] (inactive).

Question: Which “fluorescence, % of fluorescent control” value does the source give for `CCCCCCCCCCCCOCCOS(=O)(=O)O` here?
Answer: The value was 0.0218% (inactive).

Question: Which “fluorescence, % of fluorescent control” value does the source give for `CCNCCO` here?
Answer: The value was 0.0307% (inactive).

Question: With `O=C(CC(=O)C(F)(F)F)c1ccccc1` as the molecule, how does the “fluorescence, % of fluorescent control” value read?
Answer: Its value is 0.0049% [at 95.7 µM] (inactive).

Question: With `CCCCCCCOC(=O)CCC` as the molecule, how does the “fluorescence, % of fluorescent control” value read?
Answer: The value was -0.0898% (inactive).

Question: Which “fluorescence, % of fluorescent control” value does the source give for `O=[N+]([O-])c1nccn1CO[C@@H](CO)[C@H](O)CO` here?
Answer: Its value is -0.211% [at 46 µM] (inactive).

Question: Which “fluorescence, % of fluorescent control” value does the source give for `CCCCNc1ccc(C(=O)OCCN(CC)CC)cc1` here?
Answer: The value was -0.0995% [at 46 µM] (inactive).

Question: For `C[C@@H]1CN(c2c(F)c(F)c3c(=O)c(C(=O)O)cn(C4CC4)c3c2F)C[C@H](C)N1`, which “fluorescence, % of fluorescent control” value is on record?
Answer: The value was -0.0328% [at 46 µM] (inactive).

Test: qHTS assay to test for compound auto fluorescence at 535 nm (green) in HEK293 cell free culture (AID 720682)
Settings: cell-free medium, green autofluorescence 485/535 nm, stronger effect = higher value; series mostly up to 91.3 µM; activity change: at the top concentration
In short: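 Compounds were pin-transferred into cell-free DMEM with 10% FBS, and green fluorescence was read at excitation 485 nm and emission 535 nm. Intensities were expressed as fluorescein-equivalent values.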

Question: With `O=CCCc1ccccc1` as the molecule, how does the “activity change” value read?
Answer: Its value is 0.133% (inactive).

Question: With `CC1=C2[C@H](/C=C(\C)C(=O)O)CC[C@@H](C)[C@H]2CC1` as the molecule, how does the “activity change” value read?
Answer: Its value is -0.038% [at 95.7 µM] (inactive).

Question: Which “activity change” value does the source give for `Oc1ccccc1F` here?
Answer: The value was -0.0085% (inactive).

Question: For `CCOc1ccc(NC(N)=O)cc1`, which “activity change” value is on record?
Answer: Its value is -0.0004% (inactive).

Question: Which “activity change” value does the source give for `COc1ccc2nc(NC(=O)Nc3ccccc3)sc2c1` here?
Answer: The value was -0.0643% [at 46 µM] (inactive).

Question: With `CCC/C=C/CO` as the molecule, how does the “activity change” value read?
Answer: The value was -0.0722% (inactive).

Question: For `CN1C(=O)CC(c2ccccc2)C1=O` (stereo not given), which “activity change” value is on record?
Answer: The value was -0.0831% [at 46 µM] (inactive).

Question: Which “activity change” value does the source give for `Cc1ccc(C(C)C)cc1O` here?
Answer: The value was -0.0268% (inactive).

Question: Which “activity change” value does the source give for `Cc1c[nH]c(=S)[nH]c1=O` here?
Answer: Its value is -0.0042% (inactive).

Question: Which “activity change” value does the source give for `CC1=NN(c2cc(Cl)c(S(=O)(=O)O)cc2Cl)C(=O)C1N=Nc1ccc(S(=O)(=O)O)cc1` (stereo not given) here?
Answer: The value was 0.0059% (inactive).

Question: With `CCOc1ccc(OCC)c(Cl)c1` as the molecule, how does the “activity change” value read?
Answer: Its value is -0.0106% (inactive).

Question: Which “activity change” value does the source give for `Cc1ccc([N+](=O)[O-])c(N)c1` here?
Answer: The value was 0.0896% (inactive).

Question: Which “activity change” value does the source give for `CCCCN1C[C@H](O)[C@@H](O)[C@H](O)[C@H]1CO` here?
Answer: The value was 0.0217% [at 46 µM] (inactive).

Question: For `CN1CCN(C2=Nc3ccccc3Oc3ccc(Cl)cc32)CC1`, which activity change is on record?
Answer: Its activity change is -0.0046% [at 18.6 µM] (inactive).

Question: With `CC(C)O` as the molecule, how does the outcome read?
Answer: Its outcome is “inactive”.
